Laboratory results reported in PubChem BioAssay (NCI).
Where “and” joins values, the source holds several entries; their conditions need not be identical. Identical values can stand only once. The panel holds about 83,000 compounds, 20% with a hit somewhere; the sample as a whole holds those more often.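 Negative percent growth values reflect cell death: -40 means 40% of the cells present at the start died, and -100 means all died.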 Calls of active or inactive are those of the source. The calls were made as follows: active = growth percent below 10; inactive = the rest.

The compounds below were run on SK-OV-3 ovarian (assay: NCI-60 one-dose screen, 48 h (100 = growth as untreated, 0 = no growth, -100 = all killed)). Conditions: 10 µM unless noted.

| SMILES | growth |
| --- | --- |
| Nc1n[nH]c2cccc(C#Cc3cccc(NC(=O)c4ccc(N5CCOCC5)c(C(F)(F)F)c4)c3)c12 | 2.24% (active) |
| COC1=CC(=O)C(OC)=C(O)C1=O | 91% (inactive) |
| CONC1=Nc2cc(NC(N)=NCc3ccccc3)c(N(C)C3CCCCC3)cc2OC1 | 83.5% (inactive) |
| Cc1ccc(NC(=O)c2ccc(CN3CCN(C)CC3)cc2)cc1Nc1nccc(-c2cccnc2)n1 | 106% (inactive) and 107% (inactive) |
| Fc1ccc(NC(c2ccc(F)cc2)C2CCN(CCCCc3ccccc3)CC2)cc1 (stereo unspecified) | 64.6% (inactive) |
| COc1ccc2c(O)c(/C=C3\N=Nc4nc(C)ccc43)oc2c1CC1CCNCC1 | 80.8% (inactive) |
| COc1ccc(C(=O)N/N=C/c2ccc(O)cc2O)cc1Nc1ccnc(C(F)(F)F)c1 | 19.7% (inactive) |
| COc1ccc(-c2cc(-c3cc(OC)c(OC)c(OC)c3)c(C#N)c(=O)n2CCCCC(=O)O)cc1 | 125% (inactive) |
| COc1cc(-c2[nH]ncc2Nc2ccc(Cl)cc2)cc(OC)c1OC | 64.3% (inactive) |
| Nc1ccc(S(=O)(=O)c2ccc(N)cc2)cc1 | 118% (inactive) and 102% (inactive) |
| C/C(=C(\c1ccc(OCCN2CCOCC2)cc1)c1ccc(OC(=O)C2CCCCC2)cc1)c1ccc(Cl)cc1 | 96.6% (inactive) |
| CCN(CC)CCOc1ccc(/C(=C(\Cl)c2ccccc2)c2ccccc2)cc1 | 45.5% (inactive) and 80.8% (inactive) |
| CSc1nnc(-c2cc3c([nH]c4ccccc43)c(-c3cccc(O)c3)n2)n1-c1ccc(C)cc1 | 42% (inactive) |
| COc1ccc(/C(C)=C(\c2ccc(OCCN3CCCCCC3)cc2)c2ccc(OC(=O)C3CCCCC3)cc2)cc1 | -70.9% (active) |
| N=C1/C(=C2\NC3C=CC=CC3S2)C(c2ccc(Cl)cc2)C2C(=O)N(c3ccccc3)C(=S)N12 (stereo unspecified) | 105% (inactive) |
| Nc1nc(Nc2cccnc2)sc1C(=O)c1ccccc1F | 85.9% (inactive) |
| COCCOc1cc2ncnc(N3CCN(S(=O)(=O)c4ccccc4Cl)CC3)c2cc1OCCOC | 104% (inactive) |
| O=C1/C(=C/c2ccc(F)c(F)c2)CN(C(=O)C(Cl)Cl)C/C1=C\c1ccc(F)c(F)c1 | -35% (active) |
| O=C([C@H]1C[C@H]1c1ccc(S(F)(F)(F)(F)F)cc1)N1CCN(c2cc(Cl)ccc2C(F)(F)F)CC1 | 79.1% (inactive) |
| O=C(NNc1ccccc1)c1ncc[nH]1 | 81.2% (inactive) |
| COc1cccc(C2C(C#N)=C(N)Oc3cc(OCCCCCC[P+](c4ccccc4)(c4ccccc4)c4ccccc4)ccc32)c1 (stereo unspecified) | -33.5% (active) |
| CCOC(=O)N(O)c1ccc(/C=C/c2ccccc2)cc1 | 94.1% (inactive) and 92.6% (inactive) |
| CN(C)CCN1C(=O)c2c(c3c4ccccc4n4c3c3c2c2ccccc2n3C2CC(O)C(O)C4(C)O2)C1=O (stereo unspecified) | 25.3% (inactive) |
| O=C(CCCOc1ccc(Br)cc1)Nc1ncc(Cc2ccc(F)cc2)s1 | 81.7% (inactive) |
| COc1cc(NC2CCCCC2O)c2nc(-c3ccc(Cl)cc3)ccc2c1 (stereo unspecified) | 101% (inactive) and 105% (inactive) |
| O=C(O)C1C2CCC1C(O)C2 (stereo unspecified) | 105% (inactive) and 98.8% (inactive) |
| C=C1CC[C@@H]2[C@](C)(COC(C)=O)[C@H](OC(C)=O)CC[C@@]2(C)[C@@H]1CC(Nc1ccc(S(=O)(=O)Nc2nccs2)cc1)C1=CCOC1=O (stereo partly specified) | 79.9% (inactive) |
| Nc1nc(Nc2ccc(F)cc2)nn1C(=O)c1cc(Cl)ccc1Cl | 118% (inactive) |

What follows are compounds tested on IGROV1 ovarian in the same assay as above. Conditions: 10 µM unless noted.

| SMILES | growth |
| --- | --- |
| CN(C)C(=O)c1cc2cnc(Nc3ccc(-c4csc5c(=S)cc(N6CCOCC6)oc45)cc3)nc2n1C1CCCC1 | 8.93% (active) |
| CN1CCN(c2ccc(/C=C/C(=O)c3ccc(O)cc3)cc2)CC1 | 105% (inactive) |
| CCCCC(NC(=O)CN1C(=O)/C(=C/C(C)=C/c2ccccc2)SC1=S)C(=O)O (stereo unspecified) | 102% (inactive) |
| CC1(Cc2ccccc2)CC2=C(C(=O)O1)C(c1ccccc1)NC(=O)N2 (stereo unspecified) | 118% (inactive) |
| COc1ccc(-c2nc(Cl)c3c(C)nn(-c4ccc(F)cc4)c3n2)cc1 | 109% (inactive) |
| CCCCn1c(C(=O)c2c[nH]c3ccccc23)n[nH]c1=S | 87.7% (inactive) |
| COc1ccc(/C=C2\COc3ccc(O)c(O)c3C2=O)c(OC)c1OC | 16.9% (inactive) |
| C=C(CN1CC=CCC1)[C@@H]1CC[C@]2(COC(C)=O)CC[C@]3(C)[C@H](CC[C@@H]4[C@@]5(C)CC[C@H](O)C(C)(C)[C@@H]5CC[C@]43C)[C@@H]12 | 112% (inactive) |
| O=[N+]([O-])c1ccc(S(=O)Cc2ccccc2)c([N+](=O)[O-])c1 (stereo unspecified) | 89.9% (inactive) and 106% (inactive) |
| O=C(Cn1cc(CN2CCN(c3ccnc4cc(Cl)ccc34)CC2)nn1)Nc1cccc([N+](=O)[O-])c1 | -94.7% (active) |
| Nc1n[nH]c2cccc(C#Cc3cccc(NC(=O)c4ccc(N5CCOCC5)c(C(F)(F)F)c4)c3)c12 | -39.1% (active) |
| COC1=CC(=O)C(OC)=C(O)C1=O | 103% (inactive) |
| CONC1=Nc2cc(NC(N)=NCc3ccccc3)c(N(C)C3CCCCC3)cc2OC1 | 59.6% (inactive) |
| Cc1ccc(NC(=O)c2ccc(CN3CCN(C)CC3)cc2)cc1Nc1nccc(-c2cccnc2)n1 | 119% (inactive) and 98.3% (inactive) |
| Fc1ccc(NC(c2ccc(F)cc2)C2CCN(CCCCc3ccccc3)CC2)cc1 (stereo unspecified) | 55.9% (inactive) |
| COc1ccc2c(O)c(/C=C3\N=Nc4nc(C)ccc43)oc2c1CC1CCNCC1 | 60.8% (inactive) |
| COc1ccc(C(=O)N/N=C/c2ccc(O)cc2O)cc1Nc1ccnc(C(F)(F)F)c1 | 26.8% (inactive) |
| COc1ccc(-c2cc(-c3cc(OC)c(OC)c(OC)c3)c(C#N)c(=O)n2CCCCC(=O)O)cc1 | 104% (inactive) |
| COc1cc(-c2[nH]ncc2Nc2ccc(Cl)cc2)cc(OC)c1OC | 69.8% (inactive) |

| SMILES | growth |
| --- | --- |
| Nc1ccc(S(=O)(=O)c2ccc(N)cc2)cc1 | 108% (inactive) and 61% (inactive) |
| C/C(=C(\c1ccc(OCCN2CCOCC2)cc1)c1ccc(OC(=O)C2CCCCC2)cc1)c1ccc(Cl)cc1 | 103% (inactive) |
| CCN(CC)CCOc1ccc(/C(=C(\Cl)c2ccccc2)c2ccccc2)cc1 | 53.6% (inactive) |
| CSc1nnc(-c2cc3c([nH]c4ccccc43)c(-c3cccc(O)c3)n2)n1-c1ccc(C)cc1 | 51% (inactive) |
| COc1ccc(/C(C)=C(\c2ccc(OCCN3CCCCCC3)cc2)c2ccc(OC(=O)C3CCCCC3)cc2)cc1 | -49% (active) |
| N=C1/C(=C2\NC3C=CC=CC3S2)C(c2ccc(Cl)cc2)C2C(=O)N(c3ccccc3)C(=S)N12 (stereo unspecified) | 92.8% (inactive) |
| Nc1nc(Nc2cccnc2)sc1C(=O)c1ccccc1F | 21.3% (inactive) |
| COCCOc1cc2ncnc(N3CCN(S(=O)(=O)c4ccccc4Cl)CC3)c2cc1OCCOC | 89.7% (inactive) |
| O=C1/C(=C/c2ccc(F)c(F)c2)CN(C(=O)C(Cl)Cl)C/C1=C\c1ccc(F)c(F)c1 | -84.5% (active) |
| O=C([C@H]1C[C@H]1c1ccc(S(F)(F)(F)(F)F)cc1)N1CCN(c2cc(Cl)ccc2C(F)(F)F)CC1 | 73.3% (inactive) |
| O=C(NNc1ccccc1)c1ncc[nH]1 | 71.1% (inactive) |
| COc1cccc(C2C(C#N)=C(N)Oc3cc(OCCCCCC[P+](c4ccccc4)(c4ccccc4)c4ccccc4)ccc32)c1 (stereo unspecified) | -55.8% (active) |
| CCOC(=O)N(O)c1ccc(/C=C/c2ccccc2)cc1 | 8.91% (active) and 1.54% (active) |
| CN(C)CCN1C(=O)c2c(c3c4ccccc4n4c3c3c2c2ccccc2n3C2CC(O)C(O)C4(C)O2)C1=O (stereo unspecified) | 16.5% (inactive) |
| O=C(CCCOc1ccc(Br)cc1)Nc1ncc(Cc2ccc(F)cc2)s1 | 78.5% (inactive) |
| COc1cc(NC2CCCCC2O)c2nc(-c3ccc(Cl)cc3)ccc2c1 (stereo unspecified) | 97.2% (inactive) and 96% (inactive) |
| O=C(O)C1C2CCC1C(O)C2 (stereo unspecified) | 124% (inactive) and 112% (inactive) |
| C=C1CC[C@@H]2[C@](C)(COC(C)=O)[C@H](OC(C)=O)CC[C@@]2(C)[C@@H]1CC(Nc1ccc(S(=O)(=O)Nc2nccs2)cc1)C1=CCOC1=O (stereo partly specified) | 12.6% (inactive) |
| Nc1nc(Nc2ccc(F)cc2)nn1C(=O)c1cc(Cl)ccc1Cl | 62.6% (inactive) |
